Results taken from the supplement of paper PMC12067926.

Legend:
Assay in all cases: relative growth (AUC of 72 h growth curve relative to DMSO control, dAUC) (ratio); higher = more growth (less inhibition), active = hit call of the paper
Settings in all cases: 20 µM;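 active = growth AUC significantly below the DMSO wells by Dunnett test; inactive = the rest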
[1] = compound: C=CCOC(Cn1ccnc1)c1ccc(Cl)cc1Cl
In short: (§1)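 Isolates from Icelandic stream sediments and Silwood Park soil, along with whole sediment communities, were grown in Luria–Bertani medium to carrying capacity and diluted 1:100 into 96-well plates with each chemical at 20 µM (1% DMSO). A600 was measured hourly for 72 h, and values were averaged over three biological replicates. Relative growth (dAUC) is the spline-integrated growth-curve area over the mean of the DMSO controls.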

[2] = compound: CC(=O)CC(c1ccccc1)c1c(O)c2ccccc2oc1=O
In short: as §1

[3] = compound: CC1COc2ccccc2N1C(=O)C(Cl)Cl
In short: as §1

[4] = compound: CCCCC(CC)CN1C(=O)[C@@H]2[C@H](C1=O)[C@@H]1C=C[C@H]2C1 (mixture of isomers)
In short: as §1

[5] = compound: CCCCCCCCc1c(CC)nc2ncnn2c1N
In short: as §1

[6] = compound: CCCCOCCOCCOCc1cc2c(cc1CCC)OCO2
In short: as §1

[7] = compound: CCCOC(=O)NCCCN(C)C
In short: as §1

[8] = compound: COC(=O)c1csc(C)c1S(=O)(=O)NC(=O)n1nc(OC)n(C)c1=O
In short: as §1

[9] = compound: Cc1ccc(C(C)NC(=O)[C@@H](NC(=O)OC(C)C)C(C)C)cc1
In short: as §1

[10] = compound: Cc1nn(C)c(Oc2ccccc2)c1/C=N/OCc1ccc(C(=O)OC(C)(C)C)cc1
In short: as §1

[11] = compound: Cn1cc(C(=O)Nc2ccc(F)cc2-c2ccc(Cl)c(Cl)c2)c(C(F)F)n1
In short: as §1

[12] = compound: Cn1cc(C(=O)Nc2ccccc2-c2cc(F)c(F)c(F)c2)c(C(F)F)n1
In short: as §1

[13] = compound: O=C(NCc1ncc(C(F)(F)F)cc1Cl)c1c(Cl)cccc1Cl
In short: as §1

[14] = compound: Oc1c(Cl)cc(Cl)c(Cl)c1Cc1c(O)c(Cl)cc(Cl)c1Cl
In short: as §1

[15] = compound: S=C([S-])NCCNC(=S)[S-].S=C([S-])NCCNC(=S)[S-].[Mn+2].[Zn+2]
In short: as §1

[16] = compound: c1ccc2[nH]c(-c3cscn3)nc2c1
In short: as §1

Measured: relative growth

Community 8
inactive: [1] 0.913 | [2] 1.03 | [3] 1.03 | [4] 0.989 | [5] 1.07 | [6] 0.957 | [7] 1.03 | [8] 1.01 | [9] 0.972 | [10] 1.01 | [11] 0.943 | [12] 1.04 | [13] 1.02 | [14] 0.806 | [15] 1.13 | [16] 0.998

Serratia 1 (Serratia sp. 2015-2462-01)
active: [14] 0.00199
inactive: [1] 0.919 | [2] 0.952 | [3] 0.946 | [4] 0.932 | [5] 0.971 | [6] 0.954 | [7] 0.979 | [8] 0.99 | [9] 0.955 | [10] 0.973 | [11] 0.949 | [12] 1.02 | [13] 0.994 | [15] 1.06 | [16] 0.982

Microbacterium 1 (Microbacterium arborescens)
inactive: [1] 0.965 | [2] 1.05 | [3] 0.934 | [4] 0.918 | [5] 0.98 | [6] 0.988 | [7] 1.02 | [8] 1.03 | [9] 0.968 | [10] 1.03 | [11] 1.04 | [12] 1.01 | [13] 1.05 | [15] 0.986 | [16] 0.983
active: [14] 0.0384

Pseudomonas 5 (Pseudomonas baetica)
active: [14] 0.501
inactive: [1] 0.962 | [2] 1.03 | [3] 1.08 | [4] 0.989 | [5] 1 | [6] 1.01 | [7] 0.994 | [8] 1.04 | [9] 1.02 | [10] 1.05 | [11] 0.995 | [12] 1.05 | [13] 1.05 | [15] 1.03 | [16] 0.951

Neobacillus 1 (Neobacillus soli)
active: [14] 0.507
inactive: [1] 0.996 | [2] 0.98 | [3] 0.978 | [4] 0.974 | [5] 0.944 | [6] 1.04 | [7] 1.01 | [8] 1.07 | [9] 0.946 | [10] 0.942 | [11] 0.848 | [12] 1.02 | [13] 1 | [15] 1.06 | [16] 0.976

Community 6
inactive: [1] 0.861 | [2] 0.916 | [3] 0.942 | [4] 0.75 | [5] 1.02 | [6] 0.907 | [7] 1.02 | [8] 1.01 | [9] 0.928 | [10] 0.712 | [11] 0.852 | [12] 1.06 | [13] 0.966 | [15] 1.16 | [16] 1.01
active: [14] 0.442

Argrobacterium 1 (Agrobacterium sp.)
active: [14] 0.705
inactive: [1] 1.11 | [2] 0.978 | [3] 1.03 | [4] 1.13 | [5] 1.04 | [6] 0.946 | [7] 0.985 | [8] 1.01 | [9] 1.01 | [10] 1.17 | [11] 0.953 | [12] 0.918 | [13] 1.02 | [15] 1.14 | [16] 0.852

Sphingomonas 2 (Sphingomonas sp.)
inactive: [1] 0.991 | [2] 1.2 | [3] 1.09 | [4] 1.07 | [5] 1.13 | [6] 0.821 | [7] 0.956 | [8] 1.14 | [9] 1.08 | [10] 1.14 | [12] 1.02 | [13] 1.09 | [15] 0.975 | [16] 1.02
active: [11] 0.555 | [14] 0.0196

Arthrobacter 3 (Arthrobacter sp.)
active: [1] 0.33 | [14] 0.0157
inactive: [2] 0.933 | [3] 1.01 | [4] 1.02 | [5] 0.981 | [6] 1.02 | [7] 1.02 | [8] 1.04 | [9] 0.922 | [10] 1 | [11] 0.725 | [12] 0.968 | [13] 0.978 | [15] 0.821 | [16] 0.921

Carnobacterium 1 (Carnobacterium gallinarum)
inactive: [1] 0.879 | [2] 0.827 | [3] 0.955 | [4] 0.823 | [5] 1.13 | [6] 0.363 | [7] 0.986 | [8] 1.17 | [9] 1.01 | [10] 0.951 | [11] 0.779 | [12] 1 | [13] 1.16 | [15] 0.913 | [16] 0.908
active: [14] 0.00936

Rhizobium 1 (Rhizobium herbae)
active: [11] 0.332 | [12] 0.185 | [14] 0.0348
inactive: [1] 0.836 | [2] 0.893 | [3] 1.03 | [4] 0.888 | [5] 0.952 | [6] 1.04 | [7] 1.06 | [8] 0.92 | [9] 1.02 | [10] 1.02 | [13] 0.977 | [15] 1.09 | [16] 1.14

Community 4
active: [14] 0.435
inactive: [1] 0.814 | [2] 0.952 | [3] 0.85 | [4] 0.807 | [5] 0.98 | [6] 0.824 | [7] 0.992 | [8] 1.09 | [9] 0.867 | [10] 1.11 | [11] 0.837 | [12] 1.1 | [13] 0.943 | [15] 1.13 | [16] 0.997

Bacillus 1 (Bacillus foraminis)
active: [14] 0.408
inactive: [1] 0.916 | [2] 1.09 | [3] 0.965 | [4] 1.04 | [5] 1.05 | [6] 1.03 | [7] 1.01 | [8] 1.11 | [9] 0.884 | [10] 1.07 | [11] 0.918 | [12] 1.06 | [13] 1.08 | [15] 1.05 | [16] 0.853

Aeromonas 1 (Aeromonas sp. AE235)
inactive: [1] 0.944 | [2] 0.96 | [3] 0.999 | [4] 0.966 | [5] 0.969 | [6] 0.979 | [7] 0.944 | [8] 1.04 | [9] 0.959 | [10] 1.02 | [11] 0.985 | [12] 1.03 | [13] 0.991 | [15] 0.955 | [16] 0.952
active: [14] 0.000683

Flavobacterium 1 (Flavobacterium glaciei)
inactive: [2] 1.03 | [3] 1.04 | [4] 1.05 | [5] 0.922 | [6] 0.986 | [7] 1.02 | [8] 0.979 | [9] 0.922 | [10] 0.849 | [11] 0.793 | [12] 1.05 | [13] 0.965 | [15] 0.895 | [16] 0.915
active: [1] 0.25 | [14] 0.0158

Aeromonas 2 (Aeromonas sobria)
active: [14] 0.00514
inactive: [1] 0.874 | [2] 0.948 | [3] 0.962 | [4] 0.971 | [5] 0.986 | [6] 0.986 | [7] 0.999 | [8] 1.01 | [9] 0.993 | [10] 1.03 | [11] 0.936 | [12] 0.987 | [13] 0.974 | [15] 0.907 | [16] 0.973
